Drawing on PubChem BioAssay (NCATS), this text covers Potency and activity (max response) for 18 molecules.

Records with an inconclusive call do not appear. Where a call stands in place of a potency, no number is given. Values without a mark were called inactive. Active and inactive are the calls of the source. Calls follow the shape of the dose curve; as a rule, active = well fitted curve in the direction sought with a large enough effect; inconclusive = small, poorly fitted or top-dose-only effect, or another doubt; inactive = no such curve, though single readings can be large; an effect the other way counts as inactive or inconclusive.
Potency is read from the fitted curve at half-maximal effect.

One assay can be described thus: Quantitative highthroughput screen to assess conditional lethalithy of SEM cells grown in RPMI1640 with dialyzed fetal bovine serum (RPMI+ds) (AID 1963884). Also: nearly all actives have a fitted effect of over 35% in size. Conditions: SEM B-ALL cells, RPMI+dialyzed FBS, CellTiter-Glo viability, 48 h; series mostly up to 45.8 µM. The procedure, abridged:
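Each medium arm—HPLM with 10% dialyzed FBS, or RPMI1640 with 5 mM glucose and 10% untreated or dialyzed FBS—was screened against an 11-point, 3-fold compound titration for 48 h at 37 °C, with CellTiter-Glo luminescence as endpoint.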
On to `Cc1nc(-c2ccc(-c3ccc(C(=O)N4CCc5cc6c(cc54)C4(CCN(C)CC4)CO6)cc3)c(C)c2)no1`, for which the Potency entry was “inactive”.
With `CCN1C[C@]2(OC(=O)c3ccccc3NC(C)=O)CC[C@H](OC)[C@@]34[C@H]5CC6[C@@H](OC)C[C@](O)(C(C[C@@H]23)[C@@H]14)[C@@]5(O)[C@@H]6OC`, the Potency result was “inactive”.
On to `O=C(O)CNC(=O)c1c(O)c2ccccc2n(Cc2ccccc2)c1=O`, for which the Potency entry is “inactive”.
Still for that read-out and setting: in the case of `O=c1[nH]c2ccc(Cl)cc2c(N[C@@H]2CN3CCC2CC3)c1-c1nc2ccccc2[nH]1` it was 66.2 nM (active); in that of `CC(C)(C)[C@]1(O)C[C@@H]2OC(=O)C[C@@]23C(=O)O[C@@H]2OC(=O)[C@H](O)C213` (stereo partly drawn), “inactive”.
For the molecule `CCOC(=O)c1cncn1[C@H](C)c1ccccc1`, the Potency result is “inactive”.
On the same count and under the same terms, in the case of `Oc1ccc2c3c1O[C@H]1c4[nH]c5c(c4C[C@@]4(O)[C@@H](C2)N(CC2CC2)CC[C@]314)C[C@@]1(O)[C@H]2Cc3ccc(O)c4c3[C@@]1(CCN2CC1CC1)[C@H]5O4` it was “inactive”; in that of `CC(N[C@H]1C[C@H]1c1ccccc1)c1ccc2c(c1)OCCO2` (stereo partly drawn), “inactive”; in that of `C[C@H]([C@H](O)CCC(C)(C)O)[C@H]1CC[C@@]2(O)C3=CC(=O)[C@@H]4C[C@@H](O)[C@@H](O)C[C@]4(C)[C@@H]3CC[C@]12C`, “inactive”.
Still for that read-out and setting: the entry for `C#C[C@]1(O)C=C[C@@H]2[C@@H]3CCC4=CC(=O)CC[C@@H]4[C@H]3CC[C@@]21CC` is “inactive”.
Same read-out and setting: in the case of `CCOC(=O)c1c(C(C#N)=CN)c2ccc(Cl)c(Cl)c2n1C` it was “inactive”.
Take `CN(C)CCN(C)CCc1ccc(Cl)c(Cl)c1`: the Potency entry is “inactive”.
The same measure, in the same setting: in the case of `C[C@]12CC[C@H](O)CC1=CC[C@H]1[C@H]3CCC(=O)[C@@]3(C)CC[C@@H]12` it was “inactive”; in that of `CC[C@@H]1[C@@H](C)O[C@@](O)([C@@H](C)[C@H](O)[C@H](C)[C@H]2OC(=O)C=CC=C[C@@H](C)[C@@H]([C@@H](C)[C@@H](O)[C@H](C)[C@@]3(O)C[C@H](O[C@H]4C[C@H](O)[C@H](O)[C@H](C)O4)[C@H](CC)[C@@H](C)O3)OC(=O)C=CC=C[C@@H]2C)C[C@H]1O[C@H]1C[C@H](O)[C@H](O)[C@H](C)O1`, 1870 nM (active).

Another assay in a line: Cellular viability qHTS for adrenocortical cancer (ACC) cell line SW-13 (AID 1963989). Also: nearly all actives have a fitted effect of over 65% in size.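 As to activity (max response): cells grown in serum-free medium with ITS supplement.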 Conditions: SW-13 ACC cells viability, CellTiter-Glo, 48 h; activity (max response): stronger effect = lower value. The procedure, abridged:
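Viability was read as CellTiter-Glo luminescence after 48 h compound treatment (up to 46 uM final) of SW-13 cells grown serum-free; titration curves were fit with a four-parameter logistic model to give IC50 and efficacy.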
Turning to `CCN1C[C@]2(OC(=O)c3ccccc3NC(C)=O)CC[C@H](OC)[C@@]34[C@H]5CC6[C@@H](OC)C[C@](O)(C(C[C@@H]23)[C@@H]14)[C@@]5(O)[C@@H]6OC`, the activity (max response) was -5.39%.
`O=C(O)CNC(=O)c1c(O)c2ccccc2n(Cc2ccccc2)c1=O`: the activity (max response) is 3.51%.
Consider `O=c1[nH]c2ccc(Cl)cc2c(N[C@@H]2CN3CCC2CC3)c1-c1nc2ccccc2[nH]1`, for which the Potency is 3550 nM (active).
On to `O=C(NCC1CCOCC1)c1cnc(Nc2ccc(Cl)cc2Cl)nc1C(F)(F)F`, for which the activity (max response) is -11.7%.
Take `O=C1C=CC[C@@H]2[C@H]3CCCN4CCC[C@@H](CN12)[C@@H]34`: the activity (max response) is -3.97%.
Regarding `CCOC(=O)c1c(C(C#N)=CN)c2ccc(Cl)c(Cl)c2n1C`, the activity (max response) was -1.19%.
For the molecule `CN(C)CCN(C)CCc1ccc(Cl)c(Cl)c1`, the activity (max response) is -5.37%.
On to `C[C@]12CC[C@H]3[C@@H](CCC4=CC(=O)CC[C@@]43C)[C@H]1CC[C@H]2OC(=O)CCC1CCCC1`, for which the activity (max response) is -10.5%.
In the case of `NC1=NC(=O)N2CC12` (stereo not drawn), the activity (max response) is -7.87%.
